Inconclusive results are not listed. Entries that show only a call come without a potency. Calls of active or inactive are those of the source. The call rests on the fitted dose curve; in most records, active means well fitted cell-killing curve with a large enough effect; inconclusive means small, poorly fitted or top-dose-only effect; inactive means flat fitted curve, though single readings scatter.
Potency means the concentration at half of the fitted maximal effect.

The test is described as follows: Cell Viability - Renal Proximal Tubule (AID 545).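 Further: cells exposed to compound for 40 hours; nearly all actives have a fitted effect of over 40% in size.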 The settings on record: renal proximal tubule cells viability, primary cells of rat origin; activity change, negative = cytotoxicity: at 91.7 µM (top of the series). The method in brief: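 Primary rat renal proximal tubule cells (1000/well) were treated with compounds for 40 hr at 37 °C in complete medium. Intracellular ATP was measured by CellTiter-Glo luminescence, and AC50 values came from Hill-equation fits of concentration-response data.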
With `c1cc(OCC2CO2)cc(OCC2CO2)c1` (stereo not given), the Potency is 31.6 µM (active).

In the case of `Cc1cc(Nc2ccc(O)cc2)ccc1N`, the Potency result was “inactive”.

On to `CN(C)c1ccc(C2(c3ccc(N(C)C)cc3)OC(=O)c3cc(N(C)C)ccc32)cc1`, for which the Potency result was “inactive”.

On to `O=C(OCC(COC(=O)c1ccccc1)(COC(=O)c1ccccc1)COC(=O)c1ccccc1)c1ccccc1`, for which the Potency entry was “inactive”.

On to `ClC1=C(Cl)C(Cl)(Cl)C(Cl)=C1Cl`, for which the Potency entry was “inactive”.

As to `CC(=O)Nc1ccc(C(=O)CCl)cc1`, the Potency was 31.6 µM (active).

`CC/C(=C(\c1ccccc1)c1ccc(OCCN(C)C)cc1)c1ccc(O)cc1`: the activity change, negative = cytotoxicity is -109% (active).

For `Nc1ccc2cc3ccccc3cc2c1`, the Potency entry was “inactive”.

On to `c1ccc2c(c1)-c1cccc3c1c-2cc1ccccc13`, for which the Potency entry is “inactive”.

Take `O=C=Nc1ccc(Cc2ccc(N=C=O)cc2)cc1`: the Potency result is “inactive”.

As for `O=[N+]([O-])c1cc([N+](=O)[O-])c2ccc(S(=O)(=O)O)cc2c1O`, the Potency entry is “inactive”.

With `Cc1cc(O)c(C(C)(C)C)cc1Sc1cc(C(C)(C)C)c(O)cc1C`, the Potency was 25.1 µM (active).

With `CCC(C)Nc1ccc(NC(C)CC)cc1` (stereo not given), the activity change, negative = cytotoxicity is -100% (active).

Regarding `C=CC(=O)OCCOCCOC(=O)C=C`, the Potency is 20 µM (active).

For the molecule `O=C1OC2(c3cc(Br)c(O)c(Br)c3Oc3c2cc(Br)c(O)c3Br)c2c(Cl)c(Cl)c(Cl)c(Cl)c21`, the Potency result was “inactive”.

In the case of `Oc1ccc2cc(SSc3ccc4cc(O)ccc4c3)ccc2c1`, the activity change, negative = cytotoxicity was -82.8% (active).

With `c1ccc2c(c1)ccc1cc3c(ccc4ccccc43)cc12`, the Potency entry was “inactive”.

With `C=C(C)c1ccccc1`, the Potency result was “inactive”.

With `O=C1OC(O)C(C(Cl)Cl)=C1Cl` (stereo not given), the Potency is 31.6 µM (active).

As for `Cc1ccc(S(=O)(=O)Oc2ccc(N=Nc3ccc(-c4ccc(N=Nc5c(O)ccc6cc(S(=O)(=O)O)cc(S(=O)(=O)O)c56)c(C)c4)cc3C)cc2)cc1`, the Potency was 31.6 µM (active).

The values above are taken from PubChem BioAssay (NCATS).
